# According to PubChem BioAssay (NCATS):
# Values joined by “and” are separate entries in the source; they are usually repeats but may differ in a detail not shown here. Identical values can stand only once. Inconclusive results are not listed. Some compounds were tested as several samples or in several runs, with calls that do not always agree. Active and inactive are the calls of the source. Unless noted, calls come from the whole dose curve.
# Tests used:
# [1] = target: Glucocorticoid receptor (Homo sapiens) (UniProt P04150); assay: qHTS assay for small molecule agonists of glucocorticoid receptor signaling (AID 588532; active = well fitted curve in the direction sought with a large enough effect in the signal ratio, with a control signal flat; the % refers to the signal ratio;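 note: 100% = dexamethasone at 0.1 µM and 0% = DMSO only wells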); conditions: HeLa MMTV-bla, beta-lactamase ratio, agonist, 18 h; activation: stronger effect = higher value, percent of dexamethasone control, DMSO zero
# Chain of Glucocorticoid receptor (Homo sapiens) (P04150 whole entry, looked up): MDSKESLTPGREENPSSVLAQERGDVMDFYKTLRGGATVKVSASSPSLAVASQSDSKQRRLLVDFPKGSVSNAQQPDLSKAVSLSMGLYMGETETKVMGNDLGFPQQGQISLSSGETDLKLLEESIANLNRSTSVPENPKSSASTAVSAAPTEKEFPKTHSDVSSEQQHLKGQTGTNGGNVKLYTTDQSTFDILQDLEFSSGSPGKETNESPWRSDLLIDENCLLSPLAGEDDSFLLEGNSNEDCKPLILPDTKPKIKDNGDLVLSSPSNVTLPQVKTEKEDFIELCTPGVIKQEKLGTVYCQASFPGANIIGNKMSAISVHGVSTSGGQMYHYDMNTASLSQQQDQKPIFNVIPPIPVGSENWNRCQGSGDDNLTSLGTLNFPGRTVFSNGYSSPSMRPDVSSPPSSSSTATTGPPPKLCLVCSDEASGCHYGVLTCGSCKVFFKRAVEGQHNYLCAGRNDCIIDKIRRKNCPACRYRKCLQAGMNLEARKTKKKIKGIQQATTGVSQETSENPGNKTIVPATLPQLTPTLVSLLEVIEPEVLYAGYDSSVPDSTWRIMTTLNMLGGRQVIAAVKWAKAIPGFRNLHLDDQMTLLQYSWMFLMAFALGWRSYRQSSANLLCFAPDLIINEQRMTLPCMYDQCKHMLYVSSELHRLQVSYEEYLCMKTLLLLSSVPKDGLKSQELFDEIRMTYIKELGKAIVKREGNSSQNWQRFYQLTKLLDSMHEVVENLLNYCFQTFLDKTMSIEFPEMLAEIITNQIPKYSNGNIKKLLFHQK
# Method in brief: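 Titration series, up to 92 uM, applied to GRE-bla HeLa cells for 18 h at 37 C. Detection by CCF4 FRET substrate after 2 h at RT.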
# [2] = target: Glucocorticoid receptor (Homo sapiens) (UniProt P04150); assay: qHTS assay for small molecule antagonists of glucocorticoid receptor signaling (AID 588533; active = well fitted inhibition curve with a large enough effect in the signal ratio, with a control signal flat, not every such curve was filed as active; the % refers to the signal ratio;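 note: cells stimulated with 2 nM dexamethasone as agonist; % is set by controls: 0 for no effect and ±100 for the full control effect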)
# Method in brief: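 Antagonist-mode qHTS: compound titrations added to GRE-bla HeLa cells, then dexamethasone 2 nM final; 18 h, 37 C. CCF4 FRET fluorescence normalized to dexamethasone and DMSO; IC50 from Hill fit.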
# [3] = target: Peroxisome proliferator-activated receptor delta (Homo sapiens) (UniProt Q03181); assay: qHTS assay for small molecule agonists of peroxisome proliferator-activated receptor delta signaling (AID 588534);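 note: 0% = DMSO basal wells and 100% = positive control agonist at 10 µM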
# Chain of Peroxisome proliferator-activated receptor delta (Homo sapiens) (Q03181 whole entry, looked up): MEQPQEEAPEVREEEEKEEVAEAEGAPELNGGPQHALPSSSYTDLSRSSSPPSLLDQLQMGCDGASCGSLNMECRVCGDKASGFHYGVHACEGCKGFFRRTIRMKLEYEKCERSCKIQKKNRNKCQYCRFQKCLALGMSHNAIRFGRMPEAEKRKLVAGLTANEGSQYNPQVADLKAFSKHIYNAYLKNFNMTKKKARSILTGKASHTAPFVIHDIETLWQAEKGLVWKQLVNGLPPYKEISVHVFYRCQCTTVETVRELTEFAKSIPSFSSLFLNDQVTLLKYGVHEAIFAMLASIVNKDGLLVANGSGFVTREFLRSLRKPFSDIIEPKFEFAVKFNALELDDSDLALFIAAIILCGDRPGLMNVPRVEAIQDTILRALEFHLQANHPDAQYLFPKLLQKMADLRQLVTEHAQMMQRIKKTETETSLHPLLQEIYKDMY
# Method in brief: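 Titration series tested in agonist mode on beta-lactamase reporter cells; 18 hrs at 37 C after a 5 hr pre-incubation. Readout: CCF4 fluorescence, 2 hrs RT. Hill equation gives EC50 and maximal response.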
# [4] = qHTS assay for small molecule antagonists of peroxisome proliferator-activated receptor delta signaling (AID 588535; active = well fitted inhibition curve with a large enough effect in the signal ratio, with a control signal flat, not every such curve was filed as active; the % refers to the signal ratio;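 for max response: cells co-treated with a PPAR-delta agonist as stimulator during compound exposure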); conditions: HEK293T PPARd-UAS-bla, beta-lactamase FRET ratio, 18 h; 460 nm channel
# Method in brief: (§1)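 Compounds tested in titration on PPAR-delta-UAS-bla HEK293T cells grown in charcoal/dextran-stripped serum (2%); beta-lactamase activity read via CCF4 emission at 460 and 530 nm.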
# [5] = target: Peroxisome proliferator-activated receptor delta (Homo sapiens) (UniProt Q03181); assay: as above
# Method in brief: as §1
# [6] = target: Peroxisome proliferator-activated receptor gamma (Homo sapiens) (UniProt P37231); assay: qHTS assay for small molecule agonists of peroxisome proliferator-activated receptor gamma signaling (AID 588536; active = well fitted curve in the direction sought with a large enough effect in the signal ratio, with a control signal flat, not every such curve was filed as active; the % refers to the signal ratio;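 note: 0% = DMSO basal wells and 100% = rosiglitazone at 2 µM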)
# Chain of Peroxisome proliferator-activated receptor gamma (Homo sapiens) (P37231 whole entry, looked up): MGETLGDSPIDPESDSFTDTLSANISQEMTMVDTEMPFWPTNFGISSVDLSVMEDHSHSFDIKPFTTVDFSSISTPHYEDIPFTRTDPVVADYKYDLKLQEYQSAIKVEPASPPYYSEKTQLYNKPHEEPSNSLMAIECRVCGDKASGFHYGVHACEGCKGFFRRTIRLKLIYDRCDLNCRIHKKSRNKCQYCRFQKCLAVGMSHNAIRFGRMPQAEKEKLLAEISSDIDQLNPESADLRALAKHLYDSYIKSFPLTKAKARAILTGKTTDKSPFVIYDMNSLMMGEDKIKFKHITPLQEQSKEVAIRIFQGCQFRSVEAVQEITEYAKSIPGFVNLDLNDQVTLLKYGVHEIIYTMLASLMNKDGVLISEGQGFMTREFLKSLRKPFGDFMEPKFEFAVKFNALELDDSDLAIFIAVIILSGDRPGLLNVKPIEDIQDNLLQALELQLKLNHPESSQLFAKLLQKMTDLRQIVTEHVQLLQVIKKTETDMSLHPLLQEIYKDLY
# Method in brief: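 This is an agonist-mode beta-lactamase reporter assay in HEK293 PPAR-gamma-UAS-bla cells with 1% charcoal/dextran FBS. Compound titrations ran 16 h at 37 C before CCF4 detection. EC50 and efficacy are Hill fits scaled to 2 uM rosiglitazone (100%) and DMSO basal.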
# [7] = target: Vitamin D3 receptor (Homo sapiens) (UniProt P11473); assay: qHTS assay for small molecule antagonists of vitamin D receptor signaling (AID 588541);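 note: receptor activated by calcitriol during compound treatment; series mostly up to about 77 µM; % is set by controls: 0 for no effect and ±100 for the full control effect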
# Chain of Vitamin D3 receptor (Homo sapiens) (P11473 whole entry, looked up): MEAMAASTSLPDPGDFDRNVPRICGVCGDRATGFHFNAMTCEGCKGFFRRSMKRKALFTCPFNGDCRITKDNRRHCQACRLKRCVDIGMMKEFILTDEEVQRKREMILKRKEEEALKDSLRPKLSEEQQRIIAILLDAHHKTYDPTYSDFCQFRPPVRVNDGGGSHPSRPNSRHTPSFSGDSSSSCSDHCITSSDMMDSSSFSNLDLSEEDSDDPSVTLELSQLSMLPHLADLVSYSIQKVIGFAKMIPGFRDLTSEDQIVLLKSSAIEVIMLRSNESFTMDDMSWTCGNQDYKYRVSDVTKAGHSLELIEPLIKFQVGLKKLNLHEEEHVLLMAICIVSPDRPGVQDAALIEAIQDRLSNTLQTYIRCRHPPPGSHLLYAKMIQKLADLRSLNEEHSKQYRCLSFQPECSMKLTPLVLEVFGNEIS
# Method in brief: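 VDR-UAS-bla HEK293T cells (2000/well, 2% charcoal-stripped FBS) were treated with titrated compounds plus 1-alpha,25-dihydroxyvitamin D3 (50 nM or 3 nM final) for 16 h at 37 C. CCF4 beta-lactamase fluorescence was read; Hill fits gave IC50.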
# [8] = target: Vitamin D3 receptor (Homo sapiens) (UniProt P11473); assay: qHTS assay for small molecule agonists of vitamin D receptor signaling (AID 588543);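 note: 0% = DMSO basal and 100% = reference agonist control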
# Method in brief: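 VDR-UAS-bla HEK293T cells, 2000/well, 2% charcoal-stripped FBS; compound titration 16 h at 37 C; CCF4 beta-lactamase ratio read. Normalized to 50 nM 1-alpha,25-dihydroxyvitamin D3 (100%) and DMSO; Hill fit gives EC50, efficacy.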
# [9] = qHTS assay for small molecule agonists of retinoid X receptor alpha signaling (AID 588544); conditions: HEK293T RXRa-UAS-bla, beta-lactamase reporter, 18 h; 530 nm emission;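 for activation: 0% = DMSO basal wells and 100% = reference agonist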
# [10] = target: Retinoic acid receptor RXR-alpha (Homo sapiens) (UniProt P19793); assay: as above
# Chain of Retinoic acid receptor RXR-alpha (Homo sapiens) (P19793 whole entry, looked up): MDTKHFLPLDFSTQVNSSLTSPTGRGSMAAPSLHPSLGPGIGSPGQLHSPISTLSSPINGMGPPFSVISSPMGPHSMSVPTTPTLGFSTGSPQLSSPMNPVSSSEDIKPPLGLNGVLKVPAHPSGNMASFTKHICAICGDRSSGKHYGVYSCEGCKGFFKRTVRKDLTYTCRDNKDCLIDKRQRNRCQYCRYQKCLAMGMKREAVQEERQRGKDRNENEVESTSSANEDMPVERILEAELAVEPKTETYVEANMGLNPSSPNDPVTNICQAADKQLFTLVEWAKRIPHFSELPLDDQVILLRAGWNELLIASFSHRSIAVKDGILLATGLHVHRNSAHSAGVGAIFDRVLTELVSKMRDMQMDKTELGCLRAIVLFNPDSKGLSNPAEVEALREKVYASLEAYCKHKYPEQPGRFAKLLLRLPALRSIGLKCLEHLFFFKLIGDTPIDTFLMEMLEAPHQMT
# [11] = qHTS assay for small molecule antagonists of retinoid X receptor alpha signaling (AID 588546; active = well fitted inhibition curve with a large enough effect in the signal ratio, with a control signal flat, not every such curve was filed as active; the % refers to the signal ratio;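 note: cells stimulated with 9-cis-retinoic acid as agonist; % is set by controls: 0 for no effect and ±100 for the full control effect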); conditions: HEK293T RXRa-UAS-bla, beta-lactamase ratio, antagonist mode; measured here: W530 green channel, cytotoxicity proxy
# Method in brief: (§2)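 Beta-lactamase reporter inhibition, read as CCF4 fluorescence ratio (ex 405, em 460/530 nm) after 2 h at RT. HEK293T UAS-bla cells, 2500/well, were stimulated with 9-cis-RA at 500 or 100 nM final alongside test compound for 18 h at 37 C.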
# [12] = target: Retinoic acid receptor RXR-alpha (Homo sapiens) (UniProt P19793); assay: as above; conditions: HEK293T RXRa-UAS-bla, beta-lactamase ratio, antagonist mode
# Method in brief: as §2
# [13] = target: Thyroid hormone receptor beta (Homo sapiens) (UniProt P10828); assay: qHTS assay for small molecule antagonists of thyroid hormone receptor beta signaling (AID 588547; active = well fitted inhibition curve with a large enough effect in the signal ratio, with a control signal flat, not every such curve was filed as active; the % refers to the signal ratio;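 note: cells stimulated with 0.4 nM T3 agonist during compound exposure; series mostly up to about 77 µM; % is set by controls: 0 for no effect and ±100 for the full control effect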); conditions: TR-UAS-bla HEK293, beta-lactamase ratio, antagonist mode, 18 h
# Chain of Thyroid hormone receptor beta (Homo sapiens) (P10828 whole entry, looked up): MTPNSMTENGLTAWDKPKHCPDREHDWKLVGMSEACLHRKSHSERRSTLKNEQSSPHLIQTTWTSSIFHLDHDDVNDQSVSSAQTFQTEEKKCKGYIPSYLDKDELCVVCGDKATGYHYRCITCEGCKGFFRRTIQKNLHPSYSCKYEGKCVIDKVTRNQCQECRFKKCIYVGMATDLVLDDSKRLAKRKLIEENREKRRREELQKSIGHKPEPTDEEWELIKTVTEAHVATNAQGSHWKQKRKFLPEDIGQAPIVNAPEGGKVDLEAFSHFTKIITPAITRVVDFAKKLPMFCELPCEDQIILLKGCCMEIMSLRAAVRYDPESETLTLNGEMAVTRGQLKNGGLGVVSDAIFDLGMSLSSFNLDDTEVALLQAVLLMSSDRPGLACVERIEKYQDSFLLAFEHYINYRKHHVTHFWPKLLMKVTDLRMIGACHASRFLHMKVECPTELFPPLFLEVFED
# Method in brief: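 TR-UAS-bla GripTite HEK293 cells in 2% charcoal/dextran FBS medium were preincubated 4 h at 37 C, given compound (0.59 nM to 92 uM) plus 0.4 nM T3 (final) for 18 h, then CCF4 for 2 h at RT; Hill fit gave IC50.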
# [14] = qHTS assay for small molecule activators of the p53 signaling pathway (AID 651743; active = well fitted activation curve with a large enough effect in the signal ratio, not every such curve was filed as active; the % refers to the signal ratio; note: series mostly up to about 92 µM; % of control where 0% means no effect); conditions: HCT-116 p53RE-bla, beta-lactamase FRET ratio, 16 h; activation: stronger effect = higher value
# Method in brief: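 Here HCT-116 cells with an integrated p53-responsive beta-lactamase gene were incubated with compounds (16 hours, 37 C) after a 5-hour plating period; beta-lactamase activity was detected as fluorescence intensity via B/G FRET substrate.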
# [15] = qHTS assay for small molecule activators of the nuclear factor-kappa B (NF-kB) signaling pathway (AID 651749; active = well fitted activation curve with a large enough effect in the signal ratio; the % refers to the signal ratio; note: series mostly up to about 77 µM; % of control where 0% means no effect); conditions: NF-kB-bla ME-180 cells, beta-lactamase FRET ratio, 16 h; activation: stronger effect = higher value
# Method in brief: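 Beta-lactamase reporter expression, controlled by NF-kB response elements in ME-180 cells, was quantified fluorometrically via FRET disruption; cells at 2,000/well had been incubated with 23 nL test compound for 16 hr.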
# [16] = qHTS assay for environmental chemicals that activate the Aryl hydrocarbon Receptor (AhR) signaling pathway (AID 651777; active = well fitted curve in the direction sought with a large enough effect; an effect the other way counts as inactive or inconclusive; note: % of control where 0% means no effect; nearly all actives have a fitted effect of over 15% in size); conditions: 1A2-DRE human hepatoma cells, luciferase, 24 h; activation: stronger effect = higher value
# Method in brief: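 Concentration–response screening used 1,200 1A2-DRE cells per well, 24 hr compound exposure (37 C, 5% CO2), and One-Glo luminescence as the AhR-driven CYP1A2 reporter signal.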
# [17] = qHTS assay for small molecule agonists of the antioxidant response element (ARE) signaling pathway measured by Nrf2-dependant transcriptional activity (AID 720636; active = well fitted curve in the direction sought with a large enough effect in the repeat runs; an effect the other way counts as inactive or inconclusive; note: % of control where 0% means no effect)
# Method in brief: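 Attachment 6 hr at 37 C, then compound versus DMSO vehicle for 16 hr in ARE-luc HepG2 cells (1% dialyzed FBS); luminescence recorded 30 min after ONE-Glo addition at room temperature.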
# [18] = qHTS assay for cell viability of HEK293 cells (AID 743288; active = well fitted curve in the direction sought with a large enough effect; an effect the other way counts as inactive or inconclusive; note: % is set by controls: 0 for no effect and ±100 for the full control effect; nearly all actives have a fitted effect of over 50% in size); conditions: ATP luminescence (CellTiter-Glo), 18 h; max response: stronger effect = lower value
# Method in brief: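 Steps: plate 2,000 parental HEK293 cells per well; incubate ≥5 h, 37 C; add compounds in DMSO; incubate 18 h, 37 C; add CellTiter-Glo; wait 30 min at room temperature; read luminescence.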
# [19] = qHTS assay for cell viability of the p53RE-bla HCT-116 cell line (AID 743292; active = well fitted curve in the direction sought with a large enough effect; an effect the other way counts as inactive or inconclusive; note: % is set by controls: 0 for no effect and ±100 for the full control effect; nearly all actives have a fitted effect of over 55% in size)
# Method in brief: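 Compound-exposed HCT-116 (p53RE-bla) cells, 4,000 per well, were kept 16 h at 37 C following a 5 h preincubation. Cell number was estimated from total ATP by CellTiter-Glo luminescence read after 30 min at room temperature.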
# [20] = target: Nuclear receptor subfamily 1 group I member 2 (Rattus norvegicus) (UniProt Q9R1A7); assay: qHTS assay for small molecule activators of the rat pregnane X receptor (rPXR) signaling pathway (AID 651751; call rule not given here; note: 0% is about no effect); conditions: rPXR reporter cells, luciferase (One-Glo), 24 h
# Chain of Nuclear receptor subfamily 1 group I member 2 (Rattus norvegicus) (Q9R1A7 whole entry, looked up): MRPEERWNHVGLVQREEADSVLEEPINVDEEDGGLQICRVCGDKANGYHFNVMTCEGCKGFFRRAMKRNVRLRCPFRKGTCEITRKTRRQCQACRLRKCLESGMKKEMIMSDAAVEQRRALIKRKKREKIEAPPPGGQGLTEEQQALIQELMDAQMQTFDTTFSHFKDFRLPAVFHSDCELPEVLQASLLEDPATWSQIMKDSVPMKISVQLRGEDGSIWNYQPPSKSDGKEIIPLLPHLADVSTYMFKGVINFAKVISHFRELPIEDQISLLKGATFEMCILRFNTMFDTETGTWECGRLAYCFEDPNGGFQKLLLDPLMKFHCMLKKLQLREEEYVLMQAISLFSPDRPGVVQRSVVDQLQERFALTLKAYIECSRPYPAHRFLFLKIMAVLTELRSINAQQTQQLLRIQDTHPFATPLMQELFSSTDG
# [21] = target: Cytochrome P450 3A4 (Homo sapiens) (UniProt P08684); assay: qHTS Assay for Inhibitors and Substrates of Cytochrome P450 3A4 (AID 884; active = well fitted curve in the direction sought with a large enough effect; an effect the other way counts as inactive or inconclusive; note: potency is the fitted concentration of half-maximal effect; nearly all actives have a fitted effect of over 50% in size)
# Chain of Cytochrome P450 3A4 (Homo sapiens) (P08684 whole entry, looked up): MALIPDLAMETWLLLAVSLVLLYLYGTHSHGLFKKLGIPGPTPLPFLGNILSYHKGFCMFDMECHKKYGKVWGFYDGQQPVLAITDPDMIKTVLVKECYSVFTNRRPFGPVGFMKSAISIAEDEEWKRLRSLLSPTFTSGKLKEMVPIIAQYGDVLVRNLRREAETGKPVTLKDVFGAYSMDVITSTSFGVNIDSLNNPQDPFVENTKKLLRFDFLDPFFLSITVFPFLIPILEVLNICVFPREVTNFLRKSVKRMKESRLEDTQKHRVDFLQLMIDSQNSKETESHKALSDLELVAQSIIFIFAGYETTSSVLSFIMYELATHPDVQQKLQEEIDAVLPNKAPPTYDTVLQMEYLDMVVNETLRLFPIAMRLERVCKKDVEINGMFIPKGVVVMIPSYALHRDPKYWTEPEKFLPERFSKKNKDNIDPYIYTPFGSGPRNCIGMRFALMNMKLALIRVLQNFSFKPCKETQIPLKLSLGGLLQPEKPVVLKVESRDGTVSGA
# Method in brief: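 Luminescent readout of luciferin produced by CYP3A4 (20 nM) dealkylation of Luciferin-PPXE, 25 uM (its KM). NADPH-driven reaction ran 60 min at RT after 10 min compound preincubation; data scaled to 57 uM ketoconazole as 100% inhibition.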
# [22] = target: Cytochrome P450 3A4 (Homo sapiens) (UniProt P08684); assay: qHTS Assay for Activators of Cytochrome P450 3A4 (AID 885; active = well fitted curve in the direction sought with a large enough effect; an effect the other way counts as inactive or inconclusive; note: nearly all actives have a fitted effect of over 65% in size)
# Method in brief: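 Luminescent readout of luciferin formed from 25 uM Luciferin-PPXE (KM level) by 20 nM CYP3A4 in 200 mM KPO4, with 60 min NADPH-driven reaction at room temperature after 10 min compound exposure. Ketoconazole (57 uM) defined 100% inhibition.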
# [23] = target: Bile acid receptor (Homo sapiens) (UniProt Q96RI1); assay: qHTS assay for small molecule agonists of farnesoid X receptor signaling (AID 588527); conditions: HEK293T FXR-UAS-bla, beta-lactamase ratio, 16 h; activation: stronger effect = higher value;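 note: series mostly up to about 77 µM; 0% = vehicle basal and 100% = reference agonist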
# Chain of Bile acid receptor (Homo sapiens) (Q96RI1 whole entry, looked up): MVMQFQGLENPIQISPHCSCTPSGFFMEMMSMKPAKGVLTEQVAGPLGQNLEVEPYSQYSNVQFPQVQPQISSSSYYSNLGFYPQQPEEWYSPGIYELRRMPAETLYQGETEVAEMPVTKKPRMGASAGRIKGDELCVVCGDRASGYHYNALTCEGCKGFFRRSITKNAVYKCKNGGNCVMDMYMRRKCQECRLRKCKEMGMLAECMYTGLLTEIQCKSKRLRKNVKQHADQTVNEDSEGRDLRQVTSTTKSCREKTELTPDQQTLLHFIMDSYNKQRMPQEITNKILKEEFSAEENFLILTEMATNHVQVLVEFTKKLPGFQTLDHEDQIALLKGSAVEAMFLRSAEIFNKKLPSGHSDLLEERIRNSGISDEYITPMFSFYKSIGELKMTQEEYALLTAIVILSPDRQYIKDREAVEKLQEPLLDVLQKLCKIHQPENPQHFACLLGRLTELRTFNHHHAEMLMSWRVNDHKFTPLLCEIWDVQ
# Method in brief: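 Agonist-mode beta-lactamase reporter in GeneBLAzer FXR-UAS-bla HEK293T cells, titration up to 92 uM, 16 h exposure at 37 C, CCF4 fluorescence. Response scaled to DMSO (0%) and 100 uM chenodeoxycholic acid (100%), then Hill-fitted for EC50 and efficacy.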
# [24] = qHTS assay for small molecule agonists of the antioxidant response element (ARE) signaling pathway (AID 651741; active = well fitted activation curve with a large enough effect in the signal ratio; the % refers to the signal ratio; note: potency is the fitted concentration of half-maximal effect; for activation: % of control where 0% means no effect)
# Method in brief: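 Beta-lactamase reporter expression driven by the antioxidant response element in HepG2 cells was detected by fluorescence with LiveBLAzer B/G FRET substrate (2 h, room temperature) following 16 h compound treatment at 37 C.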
# [25] = target: Nuclear receptor ROR-gamma (Homo sapiens) (UniProt P51449); assay: qHTS assay for small molecule antagonists of the retinoid-related orphan receptor gamma (ROR-gamma) signaling pathway (AID 651802; active = well fitted curve in the direction sought with a large enough effect; an effect the other way counts as inactive or inconclusive;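 note: CHO cells with doxycycline-induced ROR-gamma expression; luciferase reporter luminescence driven by ROR response element; series mostly up to about 92 µM; % is set by controls: 0 for no effect and ±100 for the full control effect; nearly all actives have a fitted effect of over 60% in size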)
# Method in brief: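 Luciferase read-out: ONE-Glo luminescence after 30 min at room temperature, following 16hr doxycycline induction at 37C, 5% CO2 of CHO cells with TET-inducible ROR and RORE-LUC reporter; decreased luminescence = reduced reporter activity.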
# [26] = target: Peroxisome proliferator-activated receptor gamma (Homo sapiens) (UniProt P37231); assay: qHTS assay for small molecule antagonists of peroxisome proliferator-activated receptor gamma signaling (AID 588537; active = well fitted inhibition curve with a large enough effect in the signal ratio, with a control signal flat, not every such curve was filed as active; the % refers to the signal ratio;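 note: reporter cells co-stimulated with 50 nM rosiglitazone agonist during compound treatment; % of control where 0% means no effect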)
# Method in brief: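 HEK293 cells, PPAR-gamma-UAS-bla, 3000/well. Pre-incubation 6-6.5 h, 37 C. Compound titration with rosiglitazone 50 nM final, 16 h. CCF4 dye, 2 h RT, dual-emission fluorescence.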
compound,measurement,setting,value
CCOP(=S)(Oc1cnc(C(C)(C)C)nc1)OC(C)C (stereo unspecified),activation,[1],2.58% (inactive)
same,Potency,[2],inactive
same,outcome,[3],inactive
same,max response,[4],-24.6%
same,Potency,[5],inactive
same,Potency,[6],inactive
same,Potency,[7],inactive
same,outcome,[8],inactive
same,max response,[9],-5.29%
same,Potency,[10],inactive
same,max response,[11],10.2%
same,max response,[12],1.44% (inactive)
same,activity change % (negative = inhibition),[13],4.48% (inactive)
same,activation,[14],-2.32% (inactive)
same,activation,[15],-0.139% (inactive)
same,activation,[16],6.61% (inactive)
same,Potency,[17],inactive
same,max response,[18],-6.73% (inactive)
same,Potency,[19],inactive
same,max response,[20],6.76% (inactive)
CC(=O)OCc1ccc2c(c1)OCO2,Potency,[21],10 µM (active)
same,Potency,[22],inactive
same,activation,[23],-1.12% (inactive)
Cc1ccc([N+](=O)[O-])cc1N,Potency,[22],inactive
same,activation,[23],-0.807% (inactive) and -1.04% (inactive)
same,outcome,[3],inactive
same,Potency,[24],33.5 µM (active) and inactive
Cc1cc([N+](=O)[O-])ccc1N,Potency,[22],inactive
same,activation,[23],-0.935% (inactive)
same,outcome,[3],inactive
NC(N)=S,activation,[23],-0.31% (inactive)
same,Potency,[25],inactive
Nc1cccc(C(F)(F)F)c1,activation,[23],-1.94% (inactive) and -0.257% (inactive)
same,outcome,[3],inactive
same,Potency,[26],inactive
same,activation,[14],-3.34% (inactive)
c1ccc(-c2ccc(-c3ccccc3)cc2)cc1,activation,[23],2.41% (inactive)
same,outcome,[3],inactive
same,Potency,[24],19.3 µM (active)
CC(O)CO (stereo unspecified),activation,[23],1.32% (inactive) and -0.791% (inactive)
same,outcome,[3],inactive
